In PubChem BioAssay (NCI) one finds growth data, which are given here for 8 compounds.

The panel holds about 83,000 compounds, 20% with a hit somewhere; the sample as a whole holds those more often.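 Cell lines were cultured in 96-well plates, exposed to a single compound concentration, and assessed for percent growth 48 hours later.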 A number with no mark means an inactive call. Active and inactive are the calls of the source. Rule for the calls: active = growth percent below 10; inactive = the rest.

Common to all, as to test: NCI-60 one-dose screen, 48 h (100 = growth as untreated, 0 = no growth, -100 = all killed)
Holding throughout (settings): 10 µM unless noted

The test system of assay [1] is K-562 leukemia.
Assay [2] relates to MALME-3M melanoma.
The subject of assay [3] is MDA-MB-231 breast.
Assay [4] has as its system RXF 393 renal.
Assay [5] deals with SF-268 CNS.
The subject of assay [6] is SF-295 CNS.
The test system of assay [7] is SF-539 CNS.
Assay [8] deals with UACC-257 melanoma.
Assay [9] has as its system M14 melanoma.
The subject of assay [10] is SNB-75 CNS.
For assay [11], the system named is SNB-19 CNS.
Assay [12] relates to U251 CNS.
Assay [13] has as its system PC-3 prostate.
In assay [14] the test system is SK-MEL-5 melanoma.
The test system of assay [15] is UACC-62 melanoma.
The subject of assay [16] is LOX IMVI melanoma.
The subject of assay [17] is SK-MEL-28 melanoma.
Assay [18] deals with SK-MEL-2 melanoma.
The subject of assay [19] is HCT-15 colon.
Assay [20] relates to HT29 colon.

With `Cc1ccc2c(c1)O/C(=C\c1ccc([N+](=O)[O-])o1)C2=O`, the growth in assay [1] is 2.06% (active); in assay [2] it was -10.5% (active); in assay [3] it was 48.4%; in assay [4], -23.5% (active); in assay [5], 29.3%; in assay [6] it was 94.3%. Moreover, the growth in [7] was 44.5%; in assay [8], 68.3%; in assay [9], 55.8%; in assay [10], 84.3%; in assay [11], 93.4%; in [12], 68.3%. Further, the growth was -61.2% (active) in [13]; 76.9% in assay [14]; 51.5% in assay [15]; 4.66% (active) in [16]; 83.3% in [17]; 79.2% in assay [18].
For the compound `CCC(O)C(C)(C)C` (stereo not given), the growth in assay [1] was 108%; in assay [2], 117%; in assay [3], 117%; in assay [4], 111%; in assay [5] it was 113%; in assay [6] it was 97%. Besides, the growth in assay [7] is 113%; in assay [8] it was 99.3%; in assay [9] it was 105%; in assay [19], 102%; in [10] it was 108%; in [11], 109%. Also, the growth in assay [13] was 108%; in [14], 113%; in [15] it was 104%; in [16], 93%; in assay [17] it was 121%; in assay [18], 129%.
Consider `c1ccc2cc(C[n+]3ccn(CCCCCCCn4cc[n+](Cc5ccc6ccccc6c5)c4)c3)ccc2c1`, for which the growth in [1] was 19.1%; in assay [2], -9.13% (active); in assay [3], 49%; in assay [4] it was 74%; in [5], 34.4%; in [6], 21.6%. Moreover, the growth is 33.4% in assay [7]; 15.8% in [8]; 47.1% in assay [9]; 10.4% in assay [20]; -2.59% (active) in assay [10]; 21.6% in assay [11]. Besides, the growth in [12] was 21%; in [14], -5.55% (active); in assay [15] it was 27.3%; in assay [16], 40.7%; in assay [17], 44.3%; in assay [18] it was 23.4%.
On to `CC(C)[C@H]1CC[C@H]2[C@@H](CC[C@H]3[C@](C)(CN)CCC[C@]23C)C1`, for which the growth is 18.7% in assay [1]; 83% in assay [2]; 63.6% in [3]; 86.9% in assay [4]; 53.5% in assay [5]; 80.5% in assay [6]. The growth was 98.8% in [7]; 108% in assay [8]; 93% in assay [9]; -57.7% (active) in assay [20]; 69% in [10]; 98.1% in assay [11]. The growth is 6.81% (active) in assay [12]; 65.1% in assay [13]; 99.5% in [14]; 92.7% in assay [15]; 102% in [17]; 80.3% in assay [18].
Regarding `COc1ccc(Cn2cc3c(c2-c2ccccc2)CCc2cncnc2-3)cc1`, the growth in [1] is 22.1%; in [2] it was 26.9%; in assay [3] it was 50%; in assay [4], 55.3%; in [5] it was 63.1%; in assay [6] it was 24.3%. Further, the growth in assay [7] was 59.7%; in [8], 74.9%; in [9], 24.5%; in [20], 19.7%; in assay [10], 71.1%; in [11], 62.8%. In addition, the growth in [12] is 47%; in [14], 55.4%; in assay [15] it was 33.3%; in assay [16], 52.3%; in assay [17], 59.3%; in assay [18], 28.2%.
As for `CCC(c1ccccc1)c1noc(CCN(CC)CC)n1` (stereo not given), the growth in [1] is 65.1%; in assay [2], 93.8%; in [3], 106%; in assay [4] it was 33.3%; in assay [5], 103%; in assay [6] it was 108%. Further, the growth is 101% in assay [7]; 96.7% in assay [9]; 108% in assay [19]; 117% in assay [20]; 86.6% in assay [10]; 105% in assay [11]. Moreover, the growth is 98.1% in [12]; 95.5% in assay [13]; 102% in assay [14]; 98.9% in [15]; 100% in assay [16]; 101% in assay [17]. The growth in assay [18] was 19.4%.
Take `Nc1ccc2c3c(cccc13)-c1ccccc1-2`: the growth in assay [1] is 84.4%; in assay [2], 98.4%; in assay [3] it was 76.5%; in [4] it was 93%; in assay [5] it was 78.4%; in [6], 102%. Besides, the growth in [8] is 104%; in [9] it was 90.2%; in assay [19] it was 86.1%; in [20], 108%; in [11] it was 97.7%; in assay [12], 94.9%. Further, the growth was 73% in assay [13]; 98.4% in assay [14]; 84.7% in [15]; 91.7% in assay [16]; 110% in assay [17]; 105% in [18].
In the case of `COc1ccc(Nc2ccnc(NCCCNc3ccnc4cc(Cl)ccc34)n2)cc1`, the growth was -19.2% (active) in assay [1]; -81.5% (active) in [2]; -73.4% (active) in assay [3]; -90% (active) in [4]; -28.6% (active) in [5]; -82.2% (active) in assay [6]. The growth is -100% (active) in [7]; -91.9% (active) in assay [9]; -54.6% (active) in assay [19]; -56.6% (active) in [20]; -75.5% (active) in assay [10]; 7.11% (active) in [11]. For the same compound, the growth in [12] was -84.3% (active); in assay [14] it was -98% (active); in assay [15], -91.2% (active); in [16], -80.4% (active); in assay [17], -93.6% (active); in assay [18], -86.4% (active).
